# In the supplement of paper PMC6555819:
# Key:
# Test in all cases: PBM binding z-score (relative to random genomic background probes); higher = stronger binding; sequences stand for … in GC…GCGATTGACAGCGTAGAATGAAGG
# [1] = tested on: FXR:RXRa (NR concentration 270 nM, RXRa partner concentration 90 nM)
# Procedure, shortened: (§1)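 Ligand-free nuclear receptor dimers were bound for 1 h to custom Agilent 4×180K protein-binding microarrays. Detection used antibodies against each partner (one per run). Binding z-scores rest on regression-normalized fluorescence, with random background probes as the reference.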
# [2] = tested on: LXRa:RXRa (NR concentration 270 nM, RXRa partner concentration 90 nM)
# Procedure, shortened: as §1
# [3] = tested on: LXRa homodimer (NR concentration 270 nM)
# Procedure, shortened: as §1
# [4] = tested on: LXRb:RXRa (NR concentration 270 nM, RXRa partner concentration 90 nM)
# Procedure, shortened: as §1
# [5] = tested on: LXRb homodimer (NR concentration 270 nM)
# Procedure, shortened: as §1
# [6] = tested on: PPARa:RXRa (NR concentration 270 nM, RXRa partner concentration 90 nM)
# Procedure, shortened: as §1
# [7] = tested on: PPARg:RXRa (NR concentration 180 nM, RXRa partner concentration 90 nM)
# Procedure, shortened: as §1
# [8] = tested on: PPARg:RXRa 270nM:90nM, anti-RXR (NR concentration 270 nM, RXRa partner concentration 90 nM)
# Procedure, shortened: as §1
# [9] = tested on: PPARg:RXRa 30nM:10nM, anti-RXR (NR concentration 30 nM, RXRa partner concentration 10 nM)
# Procedure, shortened: as §1
# [10] = tested on: PPARg:RXRa 90nM:30nM, anti-RXR (NR concentration 90 nM, RXRa partner concentration 30 nM)
# Procedure, shortened: as §1
Sequence,PBM binding z-score [1],PBM binding z-score [2],PBM binding z-score [3],PBM binding z-score [4],PBM binding z-score [5],PBM binding z-score [6],PBM binding z-score [7],PBM binding z-score [8],PBM binding z-score [9],PBM binding z-score [10]
ATATGTAGGTTATCGGGCCATTCAGTTTGCGCAT,0.607,1.03,0.565,0.95,0.458,3.22,5.22,4.45,1.98,3.76
CCTATTAGTTGACCATAAGGGCGACCGAAGCTCG,0.484,0.482,0.301,0.554,0.545,0.197,0.29,0.138,-0.288,0.134
TCTTGTAGATCAATAGAGGTTAAGACAGTGCGCT,0.684,3.16,0.434,1.56,0.045,1.98,0.205,1.48,2.9,2.34
CAAGCTAGGTCACAGAGGTCAAAGTCCGTGCGTA,7.59,6.83,7.42,6.28,1.9,5.99,6.86,6.52,3.68,5.83
CGAACTAGGTCCAGGACAGTGAATCTCCGCACGC,-0.204,-0.571,-0.353,-0.95,-0.661,-0.195,0.3,-0.587,-0.632,-0.449
CCGACTGGGGCAAGGTTACGATAACGCACAGCCA,0.216,0.654,-0.354,0.677,-1.27,2.06,2.79,3.25,0.969,2.5
CCTATTAGTTGACCATATGGGCAACCGAAGCTCG,0.27,0.454,0.368,0.353,0.853,-0.034,0.453,0.317,-0.521,-0.00655
GCGACTCGGGCAAAGCAGGTTACCATAAGGTTGG,-0.00273,-0.166,-0.636,-0.448,-1.41,0.221,0.413,-0.165,-0.926,-0.846
TCTAGCAGGCCAGAGTGTCACTCAAGAGGTACGG,-0.276,-0.311,-1.03,-0.712,-1.41,0.336,0.89,1.81,1.93,1.97
TCTTGTACATCAATAGAGGTTAAGAAAGTGCGCT,0.725,3.49,0.473,1.79,0.532,1.82,0.201,1.72,3.01,2.08
GCTAGCAGGCCATTTGGGGCACTCAATGACGGGC,-0.254,-0.719,-0.424,-0.753,-0.89,-0.000395,0.377,-0.278,-0.304,-0.0904
TCGAGTAGCTTAGGGGCATTCAGAATGGCGTCGA,-0.301,-0.0309,-0.497,0.0994,-1.06,0.246,-0.362,0.211,0.569,0.263
TCTAGCAGGCCAGAGGGTCACTCATGAGGTACGG,0.745,0.822,-0.462,0.852,-1.1,2.2,1.64,2.87,2.19,2.63
TCTTGTAGATCAATAGAGGTTAAGATAGTGCGCT,1.04,3.81,0.813,1.97,-0.0819,1.99,0.479,1.59,2.43,2.03
GATACAGGGACAAGGCCAGAGTACGCGTATTGAT,-0.342,-0.63,-0.318,-0.797,-0.748,-0.534,0.946,0.318,0.00447,-0.175
CCTAGTTGGTAAAGGTCACACACGCTATAGGTAC,6.25,5.71,4.56,5.64,2.13,5.93,5.47,6.3,4,5.63
ATATGTAGGTTAGATGGGGTCATTCAGACTAGGC,4.98,5.67,3.54,4.97,1.56,5.11,5.98,5.22,2.6,4.55
CAAACTAGGTCAAAGGTCACAGTCGAGCCAACCA,8.05,6.81,4.49,7.06,2.03,7.83,13.8,11.1,13.2,13.2
CGAACTAGATCATCCAGGACAGTGAATACATTGA,0.155,-0.152,0.195,-0.18,0.286,-0.169,0.554,-0.19,0.138,-0.219
CAAACTAGGTCGAGAGGTCAAAGTCCGCTTCCCG,5.34,5.53,4.87,4.61,1.17,5.6,6.98,6.37,4.44,6.54
CAAACTCGGTCACCGGAAGGTCAAAGTCCGCATG,4.53,5.04,4.93,3.86,1.28,4.39,3.62,4.26,1.23,3.26
TCATATTGGTAATACAGGTGAAAGTCGGCATCTA,1.28,1.16,0.763,1.2,0.359,1.79,1.09,2.7,3.88,3.11
AGAATGAGGTGAAGATCAGGGAAACAGAATACAT,0.903,0.457,-0.113,0.85,-0.114,2.91,2.33,2.21,0.859,1.5
TCTATTAGTTGATTAGGGCTACCGAAACAGCGGA,0.263,0.345,-0.0589,0.351,0.304,0.505,0.0193,2.26,3.84,2.98
AGAGTGAGGTTATACGTAGATCAGGGAAGAAAGT,2.32,2.18,0.433,2.06,0.71,2.91,1.11,1.19,0.329,0.849

Sequence,PBM binding z-score [1],PBM binding z-score [2],PBM binding z-score [3],PBM binding z-score [4],PBM binding z-score [5],PBM binding z-score [6],PBM binding z-score [7],PBM binding z-score [8],PBM binding z-score [9],PBM binding z-score [10]
AGAACGAGGGCACACTGAGTTGATAGCAGAGTAG,0.801,0.517,-0.135,0.356,-0.454,2.02,1.96,1.64,0.493,1.01
ATAATGAGGTTATTAAGATCAGGGAATTGCGGTC,1.9,2.12,0.684,1.48,1.07,2.81,1.91,2.14,0.859,1.5
GTACCAAGGTGAATAGGTCGCTGATGAGTAGGCG,0.713,0.531,-0.254,0.0295,-0.695,1.95,1.48,1.74,0.17,1.14
TAGCCTAGGTCACTCAGGGGCCAGTATAGAAAGC,3.32,2.18,-0.258,2,-0.123,3.18,2.64,2.29,0.26,1.24
CCTAATTGGTCAAGGTCACACACGCTATAGGTAC,4.21,4.15,2.33,4.22,1.18,4.36,3.13,3.45,1.13,2.69
AGAACCAGGGCACGCTGAGTTGATAGCAGAGTAG,-0.172,0.136,-0.611,-0.397,-1.03,1.29,1.55,1.19,-0.116,0.466
CCGACTGGGGCATAAGGTTACCACAAGCCAGCCC,0.502,1.28,-0.388,0.812,-0.551,2.07,2.44,3.27,0.735,2.92
AGTCAAAGTTCGCTAGGTAACGTAAGATTCAGCT,0.102,0.248,-0.0137,0.158,-0.513,0.793,1.64,2.36,0.554,1.85
TGTGAAAGTTCAAAGGTAACGTAAGTATCCACAC,6.55,5.73,4.61,4.36,2.11,5.49,6.77,6.84,4.1,6.25
GTACCAAGGTGAATAGGTCGTTGGTGAGTAGGCG,0.874,0.844,-0.171,0.388,-0.834,2.25,1.17,1.93,0.116,1.13
ATCTATAGGTAACCAAGTTCAGTGAATGCCGAAC,0.275,0.814,0.873,0.556,0.386,1.01,0.856,0.848,0.142,0.641
ATGTCTAGGTAACCAAGTTCAGTGAATGCCGAAC,0.425,0.708,0.547,0.184,0.286,1.08,0.622,0.664,-0.0406,0.432
TAGCCTATGTCATTCAGGGGCCAGTATAGAAAGC,-0.275,-0.326,-0.461,-0.0773,0.117,-0.00609,0.175,-0.205,-0.271,-0.159
ATCGAAAGGTCGACGAGGTGAGTTTACACCGTTT,4.66,3.45,0.17,2.95,0.407,4.71,2.73,3.1,0.726,2.05
TCATATAGGTAAAAAGTGAAAGTCGGTGTGGTAA,1.13,1.01,0.0735,0.858,-0.108,2.62,3.5,5.44,5.22,5.77
TGTCAAAGTCCAAAGGTAACGTAAGTATCCACAC,-0.0292,0.605,-0.413,0.55,-0.353,1.61,2.27,2.93,1.07,2.43
ACTAGCAGGCCAAGGGTCACTGAAGATTAGTCCG,3.07,2.89,0.0691,2.66,-0.585,4.73,8.44,7.62,6.5,8.43
AGAATGAGGTTACCAAAGATAAGGGAAACGCTTG,1.56,1.65,-0.398,1.2,-0.13,3.46,2.87,2.43,0.9,1.9
ACTCGGAGGACAAAGGTCAGAGCGACGCCAGTGA,4.14,4.3,1.14,3.61,0.216,4.97,7.85,6.9,5.06,7.27
GCTTGTAGATCAAGGTAAAGAAAGACTAAGCTAA,-0.136,-0.278,-0.768,-0.413,-0.986,-0.222,0.0186,0.28,-0.318,-0.167
TCTCGGACGACACGAAAGGTCAGAGCTCGACATC,2.91,3.74,2.39,3.3,0.313,3.69,1.12,2.86,2.84,2.66
AGAATGAGGTTATTAAGACCAGGGAATTGCGGTC,1.7,1.52,-0.287,1.09,-0.232,2.8,1.57,1.93,0.533,1.05
TCTTGTAGATCAGCTGGTTAAGAAAGCTGGCCAA,0.0372,-0.146,-0.717,-0.0754,-0.836,0.363,-1.11,1.04,2.43,1.75
ATCTCTAGGTAAAGATTGTTCAGTGAATGCAAAT,0.226,0.124,0.091,0.234,0.621,0.0998,0.137,0.495,0.342,0.381
